{
  "source": "paper PMC4336329",
  "about": "(PLoS ONE, 2015)",
  "note": "Among all 310,000 compounds or so, about 2,200 (0.71%) showed an effect of 50% or more. The effect is printed as a negative number. The entries come from a sample that favours strong results as a whole.",
  "data": [
    {"target": "human ether-à-go-go-related gene (hERG) potassium channel (human, UniProt Q12809)", "sequence (Q12809 whole entry, looked up)": "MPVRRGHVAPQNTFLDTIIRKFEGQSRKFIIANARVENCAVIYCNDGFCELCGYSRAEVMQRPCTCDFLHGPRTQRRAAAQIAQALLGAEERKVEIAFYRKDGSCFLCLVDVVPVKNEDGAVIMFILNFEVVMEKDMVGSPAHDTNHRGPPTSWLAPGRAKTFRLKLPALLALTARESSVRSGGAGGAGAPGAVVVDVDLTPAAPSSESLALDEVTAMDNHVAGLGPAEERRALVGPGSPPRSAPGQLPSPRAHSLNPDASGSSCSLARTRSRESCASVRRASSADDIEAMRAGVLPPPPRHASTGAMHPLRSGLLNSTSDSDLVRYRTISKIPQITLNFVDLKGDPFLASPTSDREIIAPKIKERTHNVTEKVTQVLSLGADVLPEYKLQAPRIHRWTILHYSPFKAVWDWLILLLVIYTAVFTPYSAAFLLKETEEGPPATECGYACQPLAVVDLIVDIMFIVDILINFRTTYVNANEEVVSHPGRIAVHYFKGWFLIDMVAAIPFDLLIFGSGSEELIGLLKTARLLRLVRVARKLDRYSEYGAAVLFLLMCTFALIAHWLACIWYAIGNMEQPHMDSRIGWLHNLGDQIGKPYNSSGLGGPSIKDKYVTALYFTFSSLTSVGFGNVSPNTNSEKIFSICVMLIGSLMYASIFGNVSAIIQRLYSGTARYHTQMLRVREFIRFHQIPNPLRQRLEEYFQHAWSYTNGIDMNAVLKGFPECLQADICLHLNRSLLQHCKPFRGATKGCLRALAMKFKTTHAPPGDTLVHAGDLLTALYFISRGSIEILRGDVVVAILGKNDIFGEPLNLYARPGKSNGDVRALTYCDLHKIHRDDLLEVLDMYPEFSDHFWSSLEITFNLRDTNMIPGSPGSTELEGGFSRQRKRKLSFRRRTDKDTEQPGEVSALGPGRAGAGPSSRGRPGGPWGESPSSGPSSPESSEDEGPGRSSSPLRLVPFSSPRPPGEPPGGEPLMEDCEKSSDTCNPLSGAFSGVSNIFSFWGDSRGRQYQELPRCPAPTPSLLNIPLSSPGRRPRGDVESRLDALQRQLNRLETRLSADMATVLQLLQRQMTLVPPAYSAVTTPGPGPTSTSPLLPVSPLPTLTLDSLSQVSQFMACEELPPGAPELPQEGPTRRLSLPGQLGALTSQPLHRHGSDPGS", "experiment": "primary screen, population patch clamp on CHO cells stably expressing hERG; higher = less effect of the substance", "units": {"hERG current change (%, negative = inhibition) at 1uM": "%"}, "values": [
      {"smiles": "O=C(Nc1nc(-c2ccccn2)cs1)c1ccc(F)c(S(=O)(=O)N2CCOCC2)c1", "hERG current change (%, negative = inhibition) at 1uM": 5.44},
      {"smiles": "Cc1cccn2c(=O)c3cc(C(=O)NC4CCCC4)sc3nc12", "hERG current change (%, negative = inhibition) at 1uM": 2.15},
      {"smiles": "c1coc(-c2nnc(SCc3cn4ccccc4n3)o2)c1", "hERG current change (%, negative = inhibition) at 1uM": -2.53},
      {"smiles": "CCOc1ncccc1C(=O)Nc1ccc(Cl)c(S(=O)(=O)N2CCCC2)c1", "hERG current change (%, negative = inhibition) at 1uM": 2.41},
      {"smiles": "COCCN(C(=O)CSc1nc(-c2ccccc2)cn1N)c1c(N)n(Cc2ccccc2)c(=O)[nH]c1=O", "hERG current change (%, negative = inhibition) at 1uM": 3.04},
      {"smiles": "O=C(CN(C1CCCCC1)S(=O)(=O)c1ccccc1)NCc1cccnc1", "hERG current change (%, negative = inhibition) at 1uM": 5.52},
      {"smiles": "CSCCC(=O)N1CCC(n2nccc2NC(=O)CCc2ccccc2)CC1", "hERG current change (%, negative = inhibition) at 1uM": 5.02},
      {"smiles": "CC1(c2ccccc2)CC(C)(C)N2C(=O)C3(C(C#N)=C(N)Oc4cc(O)ccc43)c3cccc1c32", "note": "(stereo not drawn)", "hERG current change (%, negative = inhibition) at 1uM": 6.18},
      {"smiles": "COc1ccc(-c2[nH]ncc2CN2CCC(OCc3cccnc3)CC2)c(F)c1", "hERG current change (%, negative = inhibition) at 1uM": -10.6},
      {"smiles": "O=C(Cc1c(F)c(F)c(F)c(F)c1F)Nc1nc(-c2ccccc2)cs1", "hERG current change (%, negative = inhibition) at 1uM": 9.84},
      {"smiles": "CCN(c1ccccc1)S(=O)(=O)c1ccc(Cl)c(C(=O)NCC2CCCO2)c1", "note": "(stereo not drawn)", "hERG current change (%, negative = inhibition) at 1uM": 2.1},
      {"smiles": "COc1ccccc1C(=O)N/C(=C/c1ccc(Br)cc1)C(=O)NCCCn1ccnc1", "hERG current change (%, negative = inhibition) at 1uM": -84.8},
      {"smiles": "O=C(CN1C(=O)/C(=C/c2ccccc2F)Sc2ccccc21)N1CCN(c2ccccn2)CC1", "hERG current change (%, negative = inhibition) at 1uM": 12.8},
      {"smiles": "CCOC(=O)CSc1nnc(COc2cccc(C)c2)o1", "hERG current change (%, negative = inhibition) at 1uM": 10.6},
      {"smiles": "COc1ccc(Nc2nnc(Cc3ccncc3)c3ccccc23)c(OC)c1", "hERG current change (%, negative = inhibition) at 1uM": -66.6},
      {"smiles": "COc1ccc(NC(=O)CN2CCCN(S(=O)(=O)c3ccc(F)cc3)CC2)c(OC)c1", "hERG current change (%, negative = inhibition) at 1uM": -8.18},
      {"smiles": "CCN(CC)C(=O)c1ccc(NC(=O)c2ccc(-n3cncn3)c([N+](=O)[O-])c2)cc1", "hERG current change (%, negative = inhibition) at 1uM": 4.18},
      {"smiles": "COc1ccc(NC(=O)N2CCC(CO)(CC3CCCCO3)CC2)c(OC)c1", "note": "(stereo not drawn)", "hERG current change (%, negative = inhibition) at 1uM": 9.96},
      {"smiles": "CCN1CCN(c2ccc(NC(C)=O)cc2Cl)CC1", "hERG current change (%, negative = inhibition) at 1uM": 10.3},
      {"smiles": "Cc1cccc(OCC(=O)Nc2ccc(C(=O)NCC(C)C)cc2)c1", "hERG current change (%, negative = inhibition) at 1uM": 4.42},
      {"smiles": "CCCCCCCN1C2=NCCN2c2ccccc21.Cl", "hERG current change (%, negative = inhibition) at 1uM": -60.7},
      {"smiles": "C#CCOCCOCCOCCNc1nc(N2CCN(C(=O)[C@H](CCC(=O)O)n3cc(C(N)Cc4ccc(O)cc4)nn3)CC2)nc(N2CCN(C(=O)[C@H](CCC(=O)O)n3cc(C(N)Cc4ccc(O)cc4)nn3)CC2)n1.Cl", "note": "(stereo partly drawn)", "hERG current change (%, negative = inhibition) at 1uM": 12.3},
      {"smiles": "COc1ccccc1N1CCN(CC(=O)Nc2ccc3c(c2)OCCO3)CC1", "hERG current change (%, negative = inhibition) at 1uM": -0.304},
      {"smiles": "COc1ccc(OCC(=O)Nc2c(C(=O)N3CCN(C)CC3)oc3ccccc23)cc1", "hERG current change (%, negative = inhibition) at 1uM": -15},
      {"smiles": "CC(C)(C)OC(=O)N[C@@H](Cc1ccccc1)C(=O)N1CCC(C(=O)N[C@@H](Cc2c[nH]c3ccccc23)C(=O)O)CC1", "hERG current change (%, negative = inhibition) at 1uM": 15},
      {"smiles": "C=CCOc1ccccc1CN1CCC(Cc2ccccc2)CC1", "hERG current change (%, negative = inhibition) at 1uM": -51.6},
      {"smiles": "Cc1ccc(NC(=O)CCn2c(=S)oc3ccccc32)cc1", "hERG current change (%, negative = inhibition) at 1uM": 11},
      {"smiles": "C=CCN(CC=C)C(=O)C1CCN(S(=O)(=O)c2ccc(-n3cnnn3)cc2)CC1", "hERG current change (%, negative = inhibition) at 1uM": -13.1},
      {"smiles": "COc1ccc(OC)c(-n2c(CNC3CCN(Cc4ccccc4)CC3)nc3ccccc3c2=O)c1", "hERG current change (%, negative = inhibition) at 1uM": -69.9},
      {"smiles": "COC(C(=O)Nc1ccc(S(=O)(=O)Nc2c(C)cccc2C)cc1)c1ccccc1", "note": "(stereo not drawn)", "hERG current change (%, negative = inhibition) at 1uM": -69.6},
      {"smiles": "COc1ccccc1Nc1nc(N)nc(CN2CCCCC2)n1", "hERG current change (%, negative = inhibition) at 1uM": -4.26},
      {"smiles": "Cc1cccc(CSc2ccc3nnc(-c4cccs4)n3n2)c1", "hERG current change (%, negative = inhibition) at 1uM": 5.73},
      {"smiles": "CCN(CC1CCCN(CCc2cccc(F)c2)C1)C(=O)c1cc(C)oc1C", "note": "(stereo not drawn)", "hERG current change (%, negative = inhibition) at 1uM": -2.34},
      {"smiles": "CC(C)CNc1c2c(nc3ccccc13)CCC2.Cl", "hERG current change (%, negative = inhibition) at 1uM": -33.5},
      {"smiles": "FC(F)(F)c1ccc(-c2n[nH]c(=S)o2)nc1", "hERG current change (%, negative = inhibition) at 1uM": 9.8},
      {"smiles": "COC(=O)c1cn(NC(=O)C2CCCO2)c(=O)c2ccccc12", "note": "(stereo not drawn)", "hERG current change (%, negative = inhibition) at 1uM": 14.6},
      {"smiles": "CC(C)CC(=O)N1CCN(S(=O)(=O)c2ccccc2)CC1", "hERG current change (%, negative = inhibition) at 1uM": 8.07},
      {"smiles": "COCCCN=Cc1c(-c2ccccc2)[nH]n(-c2nc3ccccc3s2)c1=O", "hERG current change (%, negative = inhibition) at 1uM": -55.9},
      {"smiles": "CC(CC(=O)N1CCN(S(=O)(=O)c2ccc([N+](=O)[O-])cc2)CC1)c1ccccc1", "note": "(stereo not drawn)", "hERG current change (%, negative = inhibition) at 1uM": -50.3},
      {"smiles": "COc1ccc(NC(=O)CN2CCCC2)cc1", "hERG current change (%, negative = inhibition) at 1uM": 14.6},
      {"smiles": "CCn1c(Cc2cccs2)nnc1SCC(=O)c1ccc(C)cc1", "hERG current change (%, negative = inhibition) at 1uM": 5.59},
      {"smiles": "COCCN(C(=O)CSc1nc2ccccc2c(=O)n1CC(C)C)c1c(N)n(Cc2ccccc2)c(=O)[nH]c1=O", "hERG current change (%, negative = inhibition) at 1uM": 11.8}
    ]}
  ]
}
